Compounds without any hit were thinned out: in the full panel of roughly 79,000, 15% have a hit. Values without a mark were called inactive. Calls of active or inactive are those of the source. Rule as the data show it: active = growth inhibition above about 70%; inactive = the rest.

From PubChem BioAssay (NCI) come the findings set out here.

Assay [1] is described as follows: NCI Yeast Anticancer Drug Screen. Data for the rad50 strain (AID 155).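 Also: 0% = growth of vehicle-only cultures of the same strain.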 The conditions noted are these: S. cerevisiae rad50 strain growth inhibition, stronger effect = higher value. In short, it runs like this: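 Growth of the mutant yeast was measured after compound exposure and referenced to vehicle-treated cultures.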
The nature of assay [2]: NCI Yeast Anticancer Drug Screen. Data for the mec2-1 strain (AID 157). The settings on record: S. cerevisiae mec2-1 strain, stronger effect = higher value. In short, it runs like this: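 Test agents were screened against the mec2-1 yeast strain, with defined DNA repair or cell cycle alteration. Growth was scored as inhibition against vehicle-only controls.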
A short description of assay [3]: NCI Yeast Anticancer Drug Screen. Data for the sgs1 mgt1 strain (AID 161).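 Also: 0% = growth of cultures given vehicle only.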 The conditions noted are these: S. cerevisiae sgs1 mgt1 strain, stronger effect = higher value. In short, it runs like this:
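Mutant yeast exposed to compound; growth scored against vehicle-only wells.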

A short description of assay [4]: NCI Yeast Anticancer Drug Screen. Data for the cln2 rad14 strain (AID 165).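 Also: 0% = growth equal to vehicle treated cultures.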 The conditions noted are these: S. cerevisiae cln2 rad14 strain, stronger effect = higher value. The gist of the method: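 Growth of compound-exposed yeast (cln2 rad14 genotype) measured and expressed as inhibition relative to vehicle.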
The nature of assay [5]: NCI Yeast Anticancer Drug Screen. Data for the bub3 strain (AID 167). The conditions noted are these: S. cerevisiae bub3 mutant strain, stronger effect = higher value. The gist of the method:
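Whole-cell yeast assay. The mutant strain was incubated with compounds, and growth inhibition was determined by comparison with vehicle-treated cells.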

A short description of assay [6]: NCI Yeast Anticancer Drug Screen. Data for the mlh1 rad18 strain (AID 175). The conditions noted are these: S. cerevisiae mlh1 rad18 strain growth inhibition, stronger effect = higher value. In short, it runs like this:
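In this whole-cell yeast screen, a strain with altered DNA damage repair is challenged with compound, and its growth is measured against matched vehicle-treated controls.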

Where [7] appears, read: at 5.0 µM (retest, dose inferred, filed as 0.5).
The mark [8] stands for this setting: at 50.0 µM (retest, dose inferred, filed as 5.0).

Turning to `Cc1ccc2c(c1C)-c1c(ccc(C)c1C)C(=O)C2=O`, the growth inhibition in assay [1] (setting [7]) is 13%; in assay [1] (setting [8]) it was 98% (active); in assay [1] (at 50.0 µM), 99.3% (active); in assay [2] (setting [7]), 35%; in assay [2] (setting [8]), 99% (active); in assay [2] (at 50.0 µM) it was 99.4% (active). Further, the growth inhibition in assay [3] (setting [7]) was 5%; in assay [3] (setting [8]) it was 99% (active); in assay [3] (at 50.0 µM), 99.7% (active); in assay [4] (setting [7]) it was -14%; in assay [4] (setting [8]) it was 98% (active); in assay [4] (at 50.0 µM), 99.6% (active). Further, the growth inhibition in assay [5] (setting [7]) is 46%; in assay [5] (setting [8]), 98% (active); in assay [5] (at 50.0 µM), 99.5% (active); in assay [6] (setting [7]), 75% (active); in assay [6] (setting [8]) it was 99% (active); in assay [6] (at 50.0 µM) it was 99.5% (active).

On to `CCOC(=O)C(Cc1cn(S(=O)(=O)c2ccccc2)c2ccccc12)(NC(C)=O)C(=O)OCC`, for which the growth inhibition in assay [1] (setting [7]) was -2%; in assay [1] (setting [8]) it was 17%; in assay [1] (at 50.0 µM), 61.8%; in assay [2] (setting [7]) it was -11%; in assay [2] (setting [8]) it was 14%; in assay [2] (at 50.0 µM), 17.3%. Moreover, the growth inhibition is 8% in assay [3] (setting [7]); 30% in assay [3] (setting [8]); 70% (active) in assay [3] (at 50.0 µM); 15% in assay [4] (setting [7]); 33% in assay [4] (setting [8]); -3.35% in assay [4] (at 50.0 µM). Moreover, the growth inhibition in assay [5] (setting [7]) was -9%; in assay [5] (setting [8]), 21%; in assay [5] (at 50.0 µM), 67.7%; in assay [6] (setting [7]) it was 5%; in assay [6] (setting [8]), 35%; in assay [6] (at 50.0 µM) it was 75.5% (active).

Regarding `Clc1cccc(C2SCc3nc4ccccc4n32)c1Cl` (stereo not drawn), the growth inhibition was -2% in assay [1] (setting [7]); 97% (active) in assay [1] (setting [8]); 98.6% (active) in assay [1] (at 50.0 µM); -3% in assay [2] (setting [7]); 98% (active) in assay [2] (setting [8]); 98.4% (active) in assay [2] (at 50.0 µM). The growth inhibition in assay [3] (setting [7]) is 2%; in assay [3] (setting [8]), 98% (active); in assay [3] (at 50.0 µM), 97.5% (active); in assay [4] (setting [7]), -17%; in assay [4] (setting [8]) it was 97% (active); in assay [4] (at 50.0 µM), 97.4% (active). In addition, the growth inhibition in assay [5] (setting [7]) was 1%; in assay [5] (setting [8]) it was 98% (active); in assay [5] (at 50.0 µM) it was 98.5% (active); in assay [6] (setting [7]), -4%; in assay [6] (setting [8]) it was 98% (active); in assay [6] (at 50.0 µM), 97.1% (active).

Regarding `CN(Cc1cc(C(C)(C)C)cc(Br)c1O)Cc1cc(C(C)(C)C)cc(Br)c1O`, the growth inhibition in assay [1] (setting [7]) is 2%; in assay [1] (setting [8]) it was 24%; in assay [1] (at 50.0 µM), 72% (active); in assay [2] (setting [7]), -2%; in assay [2] (setting [8]), 91% (active); in assay [2] (at 50.0 µM), 86.2% (active). Further, the growth inhibition in assay [3] (setting [7]) was -9%; in assay [3] (setting [8]) it was 64%; in assay [3] (at 50.0 µM) it was 58.8%; in assay [4] (setting [7]), -11%; in assay [4] (setting [8]), 87% (active); in assay [4] (at 50.0 µM), 89.5% (active). For the same compound, the growth inhibition in assay [5] (setting [7]) is -11%; in assay [5] (setting [8]) it was 71% (active); in assay [5] (at 50.0 µM), 81.3% (active); in assay [6] (setting [7]), -8%; in assay [6] (setting [8]), 84% (active); in assay [6] (at 50.0 µM) it was 61.1%.

For the compound `C1=Cc2ccccc2/C1=C/c1ccccc1`, the growth inhibition is -1% in assay [1] (setting [7]); 93% (active) in assay [1] (setting [8]); 86.3% (active) in assay [1] (at 50.0 µM); -32% in assay [2] (setting [7]); 89% (active) in assay [2] (setting [8]); 60.6% in assay [2] (at 50.0 µM). In addition, the growth inhibition in assay [3] (setting [7]) is 1%; in assay [3] (setting [8]) it was 97% (active); in assay [3] (at 50.0 µM), 88% (active); in assay [4] (setting [7]), -7%; in assay [4] (setting [8]) it was 56%; in assay [4] (at 50.0 µM), 61.8%. Also, the growth inhibition in assay [5] (setting [7]) is -4%; in assay [5] (setting [8]), 95% (active); in assay [5] (at 50.0 µM) it was 96.7% (active); in assay [6] (setting [7]), 0%; in assay [6] (setting [8]), 97% (active); in assay [6] (at 50.0 µM) it was 91.2% (active).

Take `CCN(CC)c1c(C(=O)/C=C/c2ccc(F)cc2)c(-c2ccccc2)nn(C)c1=O`: the growth inhibition in assay [1] (setting [7]) is 29%; in assay [1] (setting [8]) it was 29%; in assay [1] (at 50.0 µM) it was 87.9% (active); in assay [2] (setting [7]), 2%; in assay [2] (setting [8]) it was 2%; in assay [2] (at 50.0 µM), 90.6% (active). Moreover, the growth inhibition in assay [3] (setting [7]) is 12%; in assay [3] (setting [8]), 12%; in assay [3] (at 50.0 µM), 70.5% (active); in assay [4] (setting [7]), 16%; in assay [4] (setting [8]), 16%; in assay [4] (at 50.0 µM), 90.3% (active). For the same compound, the growth inhibition was -3% in assay [5] (setting [7]); -3% in assay [5] (setting [8]); 90.3% (active) in assay [5] (at 50.0 µM); 1% in assay [6] (setting [7]); 1% in assay [6] (setting [8]); 86.2% (active) in assay [6] (at 50.0 µM).
